In PubChem BioAssay (NCI):
Compounds without any hit were thinned out: in the full panel of roughly 83,000, 20% have a hit.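 For each line, cells grew in 96-well plates with the test compound present at a single concentration for 48 hours.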 Values without a mark were called inactive. Activity calls are given as the source filed them. How the source made its calls: active means growth percent below 10; inactive means the rest.

test system: T-47D breast; test: NCI-60 one-dose screen, 48 h (100 = growth as untreated, 0 = no growth, -100 = all killed); details: 10 µM unless noted

| Structure (SMILES) | growth |
| --- | --- |
| COc1ccc(Cn2nc(-c3ccccc3)c3c2CCc2cnoc2-3)cc1 | 43.4% |
| CCCN=C(N)c1ccc(NC(=O)c2ccc(C(=O)Nc3ccc(C(N)=NCCC)cc3)cc2)cc1 | 77.6% |
| O=S(=O)(c1cccc(NC2=Nc3cccc4cccc2c34)c1)N1CCCC1 | 44.5% |
| COc1cc2c(cc1[N+](=O)[O-])-c1ccc([N+](=O)[O-])cc1/C2=N\O | 91.1% |
| COc1cccc(/C=C2\COc3ccc(-c4ccccc4)cc3C2=O)c1 | -6.21% (active) |
| Cc1ccc(C2CC(c3cccc(Nc4ccncc4)c3)=NN2c2ccccc2)cc1 (stereo not drawn) | -58.2% (active) |
| Cn1c2c(Cl)c(Cl)ccc2c2cc(N)[nH]c(=O)c21 | 79.7% |
| O=S(=O)(c1ccc(N/N=C\c2ccccc2)cc1)c1ccc(N/N=C/c2ccccc2)cc1 | 56% |
| OC1(c2ccc(Cl)c(C(F)(F)F)c2)CCN(CCCC(c2ccc(F)cc2)c2ccc(F)cc2)CC1 | -62.1% (active) |
| N#Cc1ccc(-c2ccc3c(c2)NC(=O)/C3=C\c2ccc[nH]2)cc1 | 9.73% (active) |
| C=C(C)[C@@H]1CC[C@]2(C(=O)NCC(=O)OC)CC[C@]3(C)[C@H](CC[C@@H]4[C@@]5(C)Cc6c([nH]c7ccccc67)C(C)(C)[C@@H]5CC[C@]43C)[C@@H]12 | 47.7% |
| O=C(Nc1nc2ccc(S(=O)(=O)Nc3ccc(C4(C(F)(F)F)CC4)cc3)cc2[nH]1)c1cnccn1 | 31.7% |
| C=Cc1cc[n+](CCCCCCCCCCCC)cc1 | 131% |
| CC(c1ccccc1)n1ccnc1CO (stereo not drawn) | 104% |
| Cn1c(COC(=O)N2CCCCC2)nc2c(N3CCOCC3)nc(-c3ccccc3)nc21 | -38.4% (active) |
| Clc1nc(Nc2ccccc2)nc(Nc2ccccc2)n1 | 76.1% |
| COc1cc2c(cc1[N+](=O)[O-])-c1ccc([N+](=O)[O-])cc1/C2=N/NC(N)=S | 57.4% |
| c1ccc(-c2nn(-c3ccccc3)[n+](-c3ccccc3-c3ccccc3)n2)cc1 | 19.2% |
| CC(C)(C#N)N1CCN(c2ccccc2Cl)CC1 | 102% |

| Structure (SMILES) | growth |
| --- | --- |
| O=C(CCN1CCCC1)Nc1ccc2c(NCc3ccc(F)cc3)c3ccccc3nc2c1 | -5.76% (active) |
| COc1ccc(/C=N/C2=C(C#N)C(c3ccccc3[N+](=O)[O-])c3ccc4ccccc4c3O2)cc1 (stereo not drawn) | 79.4% |
| Cc1n[nH]c(C)c1-c1c(C)n[nH]c1C | 18.7% |
| Nc1c(Cl)cc([N+](=O)[O-])cc1Br | 97.8% |
| COc1cccc(CNCCN2C(=O)c3ccc4c5c(ccc(c35)C2=O)C(=O)N(CCNCc2cccc(OC)c2)C4=O)c1 | 97.4% |
| NC(=O)CN1CCN(c2ccccc2Cl)CC1 | 96.9% |
| CN1CCN(c2cc(F)c(NC3=C(Cl)C(=O)c4ncccc4C3=O)c(F)c2)CC1 | -32.5% (active) |
| O=S(=O)(NCCNc1nccc(-c2c(-c3ccc(F)c(O)c3)nc3occn23)n1)c1ccccc1 | 71.9% |
| CC1(C)[C@H](O)CC[C@]2(C)[C@@H]1CC[C@@]13C[C@@H](CC[C@H]12)[C@@](O)(CO)C3 | 105% |
| CS(=O)(=O)c1ccc(-c2cc(-c3nnc(SCC(=O)Nc4ccc(C(=O)/C=C/c5ccc(Cl)cc5)cc4)n3-c3ccccc3)c3ccccc3n2)cc1 | 87% |
| COc1cc(OC)c(/C=C/C(=O)c2ccc(Nc3ncnc4ccccc34)cc2)c(OC)c1 | 36.2% |
| O=[N+]([O-])c1cccc(-c2nc(-c3ccc(Cl)cc3Cl)cn2-c2ccccc2)c1 | 15.6% |
| CC(=O)OCCCCCNc1ccccc1 | 103% |
| c1ccc(-c2nn(-c3ccccc3)[n+](-c3cccc4ccccc34)n2)cc1 | 25% |
| FCc1nc2nc(Cl)c(Cl)nc2[nH]1 | 101% |
| Cc1cc2nc(-c3ccccc3)c(-c3ccccc3)nc2cc1C | 86.5% |
| c1ccc2c(-c3c4ccsc4cc4[nH]c5ccccc5c34)c[nH]c2c1 | 26.3% |
| CN1CCCC1=Nc1ccccc1 | 106% |
| COc1ccc(-c2nc3sccn3c2/C=C/C(=O)c2cc(OC)c(OC)c(OC)c2)cc1 | 30.5% |
